Experimental findings from PubChem BioAssay (EPA / NIEHS) are described below.

Values joined by “and” are separate entries in the source; they are usually repeats but may differ in a detail not shown here. Equal values may be shown once. Active and inactive are the calls of the source. How the source made its calls: active means hit-call score of the fitted dose curve at least 0.9, where 1 is the maximum; inactive means score below 0.9.

The assay can be described thus: BSK_4H_SRB: Viability Assessment in the BioMAP Diversity Plus: 4H Assay (AID 2283027).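 On AC50: curves fitted both ways versus DMSO so AC50 may be loss or gain.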 Particulars: primary human endothelial cells (HUVEC). How it is done:
BSK_4H is a cell-based, multiplexed-readout assay that uses umbilical vein endothelium, a human vascular primary cell, with measurements taken at 24 hours after chemical dosing in a 96-well plate.BSK_4H_SRB is an assay component measured in the BSK_4H assay. It measures […] related to cell death using Sulforhodamine staining technology.Data from the assay component BSK_4H_SRB was analyzed into 1 assay endpoint. This assay endpoint, BSK_4H_SRB, was analyzed with bidirectional fitting relative to DMSO as the negative control and baseline of activity. Using a type of viability reporter, gain or loss-of-signal activity can be used to understand changes in the signaling. Furthermore, this assay endpoint can be referred to as a primary readout, because this assay has produced multiple assay endpoints where this one serves a signaling function. To generalize the intended target to other relatable targets, this assay endpoint is annotated to the cell morphology intended target family, where the subfamily is cell conformation.
The levels of cell surface (or secreted, indicated by the prefix "s") biomarker endpoints were measured by ELISA. Overt cytotoxicity to cells in confluent adherent cultures (all systems other than the BT system) was assessed by measuring total protein levels using sulforhodamine B (SRB) staining in parallel cultures at the time of biomarker measurements, indicated as SRB endpoints. For proliferation assays for adherent cell types, individual cell types are cultured at sub-confluence and relative cell numbers quantified by SRB staining at time points optimized for each system (48 h: 3C and CASM3C systems; 72 h: BT and HDF3CGF systems; 96 h: SAg system). SRB was performed by staining cells with 0.1% SRB after fixation with 10% TCA and reading wells at 560 nm.Viability and proliferation of PBMC (T cells) was quantified by Alamar Blue reduction for the SAg and BT systems. For PBMC viability (referred to as PBMC Cytotoxicity within the assay endpoint names), cells were plated (75,000/well in a 96-well plate) and then chemical samples added for 1 h before addition of activators, SEB and TSST-1 (20 ng/mL final concentration each). Cells were incubated for 90 h. Then, Alamar Blue (20 uL/well) (Invitrogen, Cat DAL1100) was added for 6 h, and the plates were read with a fluorescence microplate reader at 546/580 nm (excitation/emission). For PBMC proliferation, cells were plated and activated as above but incubated for only 16 h prior to addition of Alamar Blue. Plates were read after 6 h.
Usually AC50 stands for the midpoint of the concentration-response curve, whichever way the signal moves. For the compound `N#CSCSC#N`, the concentration at half-maximal activity (AC50) was 10.2 µM (active).

Take `CSc1nnc(C(C)(C)C)c(=O)n1N`: the result was inactive.

As for `CNC(=O)Oc1cccc2c1OC(C)(C)O2`, the result was inactive.

Regarding `CNc1cnn(-c2cccc(C(F)(F)F)c2)c(=O)c1Cl`, the outcome was inactive.

On to `O=C(O)c1cc(Oc2ccc(C(F)(F)F)cc2Cl)ccc1[N+](=O)[O-]`, for which the outcome was inactive.

Consider `CCOP(=S)(Oc1cnc(C(C)(C)C)nc1)OC(C)C` (stereo not given), for which the AC50 is 34.1 µM (active).

As for `CN1COCN(Cc2cnc(Cl)s2)C1=N[N+](=O)[O-]`, the outcome was inactive.

Consider `CCC(CC)Nc1c([N+](=O)[O-])cc(C)c(C)c1[N+](=O)[O-]`, for which the AC50 is 35.6 µM (active).

Take `S=C1NCCN1`: the outcome was inactive.

As to `CCNc1nc(Cl)nc(NC(C)(C)C#N)n1`, the result was inactive.

With `COc1cccc(C(=O)NN(C(=O)c2cc(C)cc(C)c2)C(C)(C)C)c1C`, the outcome was inactive.

Regarding `Nc1nc(N)nc(NC2CC2)n1`, the outcome was inactive.

As for `CCCCN(CC)c1c([N+](=O)[O-])cc(C(F)(F)F)cc1[N+](=O)[O-]`, the outcome was inactive.

For `O=c1ccc(=O)[nH][nH]1`, the result was inactive.

Regarding `CNC(=O)ON=C(C)SC`, the outcome was inactive.

Take `CCOC(=O)COc1cc(-c2nn(C)c(OC(F)F)c2Cl)c(F)cc1Cl`: the outcome was inactive.

With `CCOP(=O)(SC(C)CC)N1CCSC1=O` (stereo not given), the outcome was inactive.

Consider `CCCCSP(=O)(SCCCC)SCCCC`, for which the half-maximal activity concentration (AC50) is 20 µM (active).

Regarding `CC(COc1ccc(Oc2ccccc2)cc1)Oc1ccccn1` (stereo not given), the result was inactive.

In the case of `CCc1cccc(CC)c1N(COC)C(=O)CCl`, the half-maximal activity concentration (AC50) was 14.8 µM (active).

As for `CC1(C(=O)Nc2ccc(O)c(Cl)c2Cl)CCCCC1`, the result was inactive.

`CCCOCC(=Nc1ccc(Cl)cc1C(F)(F)F)n1ccnc1`: the concentration at half-maximal activity (AC50) is 29 µM (active).

Regarding `CCOP(=S)(OCC)Oc1ccc([N+](=O)[O-])cc1`, the outcome was inactive.

As for `O=[N+]([O-])c1cc(C(F)(F)F)c(Cl)c([N+](=O)[O-])c1Nc1ncc(C(F)(F)F)cc1Cl`, the concentration at half-maximal activity (AC50) was 1 µM (active) and 2.39 µM (active).

As to `CC(C)=CC1C(C(=O)OCN2C(=O)C3=C(CCCC3)C2=O)C1(C)C` (stereo not given), the result was inactive.

As to `COP(=O)(OC)OC(Br)C(Cl)(Cl)Br` (stereo not given), the AC50 was 29 µM (active).

Take `CC(C)[C@H](C(=O)O[C@H](C#N)c1cccc(Oc2ccccc2)c1)c1ccc(Cl)cc1`: the result was inactive.

Consider `CC(C)N(C(=O)SCC(Cl)=C(Cl)Cl)C(C)C`, for which the half-maximal activity concentration (AC50) is 33.4 µM (active).

On to `COP(=O)(NC(C)=O)SC` (stereo not given), for which the outcome was inactive.

In the case of `CNC(=O)ON=C(SC)C(=O)N(C)C`, the result was inactive.

`CCOP(=S)(OCC)Oc1cc(C)nc(C(C)C)n1`: the outcome was inactive.

For `CCOC(=O)CC(SP(=O)(OC)OC)C(=O)OCC` (stereo not given), the result was inactive.

Regarding `C#CCC1=C(C)C(OC(=O)C2C(C=C(C)C)C2(C)C)CC1=O` (stereo not given), the AC50 was 33.8 µM (active).

`CCc1cccc(C)c1N(C(=O)CCl)C(C)COC` (stereo not given): the result was inactive.

`CCOP(=S)(OCC)SCCSCC`: the result was inactive.

As for `CN(C)NC(=O)CCC(=O)O`, the outcome was inactive.

For the compound `FC(F)C(F)(F)OCC(Cn1cncn1)c1ccc(Cl)cc1Cl` (stereo not given), the result was inactive.

With `CN(C)[C@@H]1C(=O)C(C(N)=O)=C(O)[C@@]2(O)C(=O)C3=C(O)c4c(O)cccc4[C@@](C)(O)[C@H]3[C@H](O)[C@@H]12`, the outcome was inactive.

Consider `COP(=O)(OC)C(O)C(Cl)(Cl)Cl` (stereo not given), for which the result was inactive.

For the compound `CON=C(C(=O)OC)c1ccccc1CON=C(C)c1cccc(C(F)(F)F)c1`, the AC50 was 5.67 µM (active).
